High-throughput results deposited in PubChem BioAssay by National Center for Advancing Translational Sciences (NCATS).
Rows were chosen to be rich in hits. Some 3.8% of all compounds tested hit in one or more screens of this group.
HT1080 IDH1KD tx: toxicity to HT-1080 IDH1 knockdown cells (counter line) | HT-1080 IDH1 knockdown viability, ATP luminescence, 48 h | Potency, µM (highest dose often 46.1 µM), for inactives: top-dose activity, negative = toxicity, hits mostly cytotoxic | hit rate 2% among 360,000 | AID 686971;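 also: 0% = DMSO wells and -100% = cell-free medium wells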
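After a 2 h attachment period, IDH1KD HT-1080 cells took pin-transferred compound for 48 h at 37 °C; ATP-based luminescence after 10 min room-temperature reagent incubation reported viability.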
HT1080-NT tox: kills 2HG-producing HT-1080-NT fibrosarcoma cells | HT-1080-NT fibrosarcoma viability, CellTiter-Glo ATP luminescence, 48 h | Potency, µM (doses to about 46.1 µM), for inactives: at the top dose activity, negative = less viability, hits mostly cytotoxic | hit rate 1.6% among 360,000 | AID 686970;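 also: NT is the 2HG producing partner of a matched IDH1 knockdown line; 0% = DMSO-treated cells and -100% = media-only wells without cells; nearly all actives have a fitted effect of over 55% in size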
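Compounds were tested in concentration-response format on HT-1080-NT cells for 48 hours at 37 degrees C. Cell viability came from CellTiter-Glo luminescence; curves were classified by r2, response magnitude and activity.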
S2 tox: cell viability loss in ATXN counter-screen. S2 cells (HEK-293 line with an ATXN2-luciferase reporter) viability, CellTiter-Fluor protease fluorescence, 24 h. AID 651635. Potency, µM (highest dose often 56.7 µM), actives largely listed as cytotoxic. hit rate 0.49% among 400,000; also: nearly all actives have a fitted effect of over 40% in size
TGFb inhibitor: inhibitors of TGF-b signaling | HepG2 CAGA-GFP TGF-b/SMAD3 reporter, GFP fluorescence, 18 h; TGF-beta stimulated, 500 pg/mL final | Potency, µM (top dose mostly 46.1 µM), for the others: at the top dose activity, negative = inhibition, hits mostly inhibitors | hit rate 1.2% among 410,000; also: % is scaled to controls: 0 for no effect and ±100 for the full control effect; nearly all actives have a fitted effect of over 65% in size
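Per well, imaged GFP fluorescence of HEPG2 CAGA-GFP cells gives the signal; cells get compound, then TGF-beta (500 pg/mL final), 18 h at 37 degrees C; %Activity versus -TGF-beta and +DMSO controls.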
HepG2 viability: HepG2 cytotoxicity, counter-screen for TGF-b inhibitors | hit rate 0.76% among 410,000 | HepG2 CAGA-GFP viability, ATP luminescence, 18 h | Potency, µM (titrated, usually from 46.1 µM), for the others: top-dose activity change, negative = cytotoxicity, actives largely listed as cytotoxic
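CellTiter-Glo luminescence gave cytotoxicity after 18 hours at 37 degrees C. The cells were HepG2 CAGA-GFP in 1% FBS DMEM, stimulated with 500 pg/mL TGF-beta after compound addition. %Activity was normalised to no-cell wells (complete cell-killing) and DMSO (no toxicity), and curves were fitted and classified.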
ATXN2 expr inh: inhibitors of ATXN2 expression | HEK-293 ATXN2-luciferase reporter, luminescence, 24 h | Potency, µM (titrated, usually from 57 µM), without a hit: at the highest dose activity change, negative = inhibition, hits mostly inhibitors | hit rate 0.72% among 360,000; also: % is scaled to controls: 0 for no effect and ±100 for the full control effect; nearly all actives have a fitted effect of over 55% in size
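ATXN2-luciferase reporter cells (luciferase flanked by upstream and downstream ATXN2 gene portions) were treated 24 h at 37 °C with compounds at up to 57 uM. SteadyGlo luminescence gave expression; GF-AFC fluorescence gave viability.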
Active calls of the source: *; i = inactive; ? = inconclusive; nt = not tested or not shown; ! = not active in a repeat. Calls follow the shape of the dose curve; as a rule, active = well fitted curve in the direction sought with a large enough effect; inconclusive = small, poorly fitted or top-dose-only effect, or another doubt; inactive = no such curve, though single readings can be large; an effect the other way counts as inactive or inconclusive. Potency is read from the fitted curve at half-maximal effect.

SMILES | HT1080 IDH1KD tx | HT1080-NT tox | S2 tox | TGFb inhibitor | HepG2 viability | ATXN2 expr inh
Cc1ccc2[nH]c3c(c2c1)CN(C(=O)CN1CCCc2ccccc21)CC3 | 23.1µM* | ? | i | -11.9% | -22.2% | -8.3%
Cc1c(C(=O)NCC(C)(C)CN(C)C)cnn1-c1nccc(-c2ccccc2F)n1 | nt | nt | i | nt | nt | nt
OCCN1CCN(c2ncnc3c2ncn3[C@H]2CN(Cc3ccc(-c4ccccc4)cc3)C[C@@H](CO)O2)CC1 | ? | 20.6µM* | nt | -6.2% | -33.9% | ?
OC(Cc1ccccc1Br)c1ncc(-c2cccc(C(F)(F)F)c2)[nH]1 (stereo not drawn) | 16.4µM* | ? | ? | ? | -57.8% | ?
C=CC[n+]1ccnc2ccccc21 | nt | nt | nt | ? | 1.1% | nt
COc1ccc(NC(=O)CCCS(=O)(=O)c2nc(-c3ccccc3OC)cc(C(F)(F)F)n2)c(OC)c1 | nt | nt | i | -11.3% | -5.2% | 6.4%
Cc1ccc(Cc2c(-c3ccc(Br)cc3)nc3cc(C)ccn23)cc1 | 16.5% | 20.4% | ? | 12.7% | 1.4% | 54.0%
CC1=[N+](C)c2c(ccc3cccnc23)C1(C)C | ? | ? | nt | ? | -10.6% | 2.99µM*
COCCCNC(=S)N/N=C/c1ccccc1O | -5.6% | -1.9% | ? | 1.78µM* | -57.5% | nt
CN(CC(=O)Nc1cccc(F)c1)C(=O)c1ccc(COc2ccccc2)cc1 | -20.9% | 25.9µM* | ? | -11.0% | -13.0% | -2.7%
CC1CN(C(=O)N2CCC(C(=O)NCCCc3ccccc3)CC2)c2cc(Cl)ccc2O1 (stereo not drawn) | nt | nt | nt | 14.1µM* | -20.7% | nt
O=C(c1n[nH]c2c1CCCC2)N1CCOc2ccc(C(O)C3CCCCC3)cc2C1 (stereo not drawn) | nt | nt | i | nt | nt | nt
OCC1OC(Oc2cccc3ccccc23)C(O)C(O)C1O (stereo not drawn) | -4.7% | -6.4% | i | -0.6% | 13.5% | 3.8%
C=CC(=O)Nc1ccc(N(C)c2ccnc(Nc3ccc(N4CCN(C)CC4)cc3)n2)cc1 | -22.5% | -27.8% | 14.1µM* | ? | -2.9% | -37.3%
CCOc1cc(S(=O)(=O)Nc2cc(C)cc(C)c2)ccc1Cl | ? | ? | ? | 22.4µM* | -101.3% | ?
Cc1noc(/C=C/c2ccccc2F)c1S(=O)(=O)N1CCC(C(=O)Nc2ccc(C#N)cc2)CC1 | nt | nt | nt | 4.47µM* | -43.5% | nt
NC1=NC[C@H](Cc2ccc(O)cc2)N1CCCCC1CCCCC1 | -28.1% | -24.4% | ? | ? | -22.0% | ?
NS(=O)(=O)c1ccc(Nc2nc(-c3ccc(F)cc3)cs2)cc1 | 14.6µM* | ? | i | ? | 14.1% | ?
CC1=CC(=C(c2ccc(N)cc2)c2ccc(N)cc2)C=CC1=N | nt | nt | nt | ? | -64.0% | nt
C=C(C)COc1ccc(-c2[nH]ncc2Oc2ccccc2OCC)c(O)c1 | 25.9µM* | ? | i | ? | -89.3% | ?
Cc1cc(C)c(S(=O)(=O)NC2CCN(Cc3ccccc3)CC2)c(C)c1 | -11.9% | 10.8% | i | ? | -49.8% | nt
COc1ccccc1/C=C1\C=Cc2ccccc21 | nt | nt | nt | -17.5% | -13.3% | nt
COc1ccc(OC)c(CNc2ncc(-c3ccc(Cl)cc3)n2C)c1 | nt | nt | i | 5.5% | -15.4% | -2.3%
CCN(CC)C(=O)c1ccc2c(c1)N(Cc1ccc(C(F)(F)F)cc1)C(=O)c1ccccc1S2 | nt | nt | i | ? | -45.9% | ?
COc1ccc(N(CC(=O)NCCc2ccccc2)S(=O)(=O)c2ccccc2)c(OC)c1 | nt | nt | i | ? | -40.9% | 13.7%
SMILES | HT1080 IDH1KD tx | HT1080-NT tox | S2 tox | TGFb inhibitor | HepG2 viability | ATXN2 expr inh
CCOC(=O)c1ccc(N2CCN(c3cc(C)ccc3C)CC2)c(NC(=O)Nc2ccc(Cl)cc2)c1 | nt | nt | nt | -4.9% | -4.4% | nt
O=C(Cc1ccc(N2CCNC2=O)cc1)N1CCCC(Nc2ccc(F)c(F)c2)C1 (stereo not drawn) | 2.91µM* | 3.26µM* | i | -24.1% | -1.1% | -19.3%
O=C(CNc1ccccc1)N/N=C/c1ccc([N+](=O)[O-])cc1 | 9.1% | 1.7% | i | -0.9% | 5.4% | 3.4%
COC(=O)[C@]1(C)CCC[C@@]2(C)C3CC[C@@]4(C)C[C@]3(CCC21)CC(=O)N4 (stereo partly drawn) | 9.8% | 5.2% | i | -37.8% | -15.3% | -1.1%
COc1ccc2nc3n(c(=O)c2c1)-c1cc2ccccc2cc1C(=O)NC3Cc1ccc(O)cc1 (stereo not drawn) | 3.26µM* | 6.51µM* | ? | ? | -18.3% | ?
Cc1ccc(/C=N/Nc2nncc(-c3ccccc3)n2)o1 | -19.8% | -23.3% | i | 5.2% | 16.4% | 37.0%
C#CCOCCOCCOCCNc1nc(N2CCN(C(=O)CCCCCCCCCCNC(=O)[C@H](CCCCN)n3cc(CCCC(=O)O)nn3)CC2)nc(N2CCN(C(=O)CCCCCCCCCCNC(=O)[C@H](CCCN=C(N)N)n3cc(C[C@@H](C)CC)nn3)CC2)n1 | -23.7% | -25.1% | 28.2µM* | ? | -100.2% | ?
CCc1ccccc1NC(=O)c1noc2c1CC(C(C)(C)C)CC2 (stereo not drawn) | nt | nt | i | 1.9% | -19.2% | 0.3%
CN(CCO)c1nc(-c2cccs2)nc2ccccc12 | -20.6% | -23.6% | nt | nt | nt | nt
CC(C)Oc1ccc(CCN=C(N)N=C(N)N)cc1Cl | 23.1µM* | -19.3% | i | -9.4% | -7.1% | nt
Nc1ccc2c(c1)C=C/C2=C\c1ccccc1 | nt | nt | nt | 3.3% | -28.2% | nt
O=C(O)CSC1=NS(=O)(=O)c2ccccc21 | nt | nt | nt | -6.8% | -8.3% | nt
CCOc1ccccc1Nc1sc(C(=O)c2ccccc2)c(N)c1C(=O)Nc1ccc(F)cc1 | nt | nt | i | 14.1µM* | -33.4% | 0.1%
Cc1ccc2cc(C(c3nnnn3C3CCCC3)N(Cc3ccccc3)Cc3ccco3)c(=O)[nH]c2c1 (stereo not drawn) | 7.6% | 14.0% | i | ? | 8.1% | 10.5%
CCCNC(=O)c1ccccc1NC(=O)c1nsc2ccccc12 | nt | nt | i | -1.6% | 2.6% | 3.3%
